The list is not random: actives were taken first. Their share in the collection is about 11%.
Lmaj promast = inhibitors of Leishmania major promastigote growth; actives 9% (n = 200,000); Leishmania major promastigotes, resazurin fluorescence viability; inhibition, % at 10 µM; in the data active means inhibition above about 50%;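 further: promastigotes grown with compound for 44 hours at 28 °C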
Autophagy mod = autophagy modulation, high-content screen; MEF GFP-LC3 puncta imaging; test concentration mostly 10 µM; actives 0.98% (n = 190,000); AID 463193; calls only at 10 µM (by protocol);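 active means percentage of spot-positive cells more than 3 SD above its plate mean, without a fluorescence outlier flag or 80% toxicity; inconclusive means no clear call, values can overlap the other calls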
Insulin prom inh = TRM-6 insulin promoter activity inhibition; TRM-6 cells (human fetal islet line), insulin promoter-eGFP reporter, imaging; reporter expression induced with tamoxifen; inhibition, % at 2 µM; actives 0.9% (n = 130,000);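 active means inhibition above the mean plus 3 SD, with well images judged a real hit on visual review, cut at about 60% in these data, passing the limit was not always enough; inconclusive means inhibition over the cutoff but images rejected on review; inactive means inhibition not above the cutoff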
Insulin prom up = MIN6 insulin promoter up-regulation. MIN6 insulin promoter-GFP reporter, high-content imaging; hits give high values. AID 1625. actives 0.3% (n = 190,000). z-score at 5 µM;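 active means z-score above 3 at 5 µM with at least 500 cells counted in the well; inconclusive means wells under 500 cells, flagged as cytotoxic or low count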
WT yeast gro inh = growth inhibition of WT yeast, mitochondrial fusion screen. mitochondrial fusion phenotypic screen, WT strain. AID 1362. actives 2.1% (n = 190,000). inhibition, % at 10 µM; in the data active means inhibition above about 58%; tested in S. cerevisiae
Numbers stand for hits; 0 = inactive; ? = inconclusive; - = not tested or not shown; + = active, no number.

SMILES | Lmaj promast | Autophagy mod | Insulin prom inh | Insulin prom up | WT yeast gro inh
COc1ccc([C@H]2C=C3CN(C(=O)OC(C)(C)C)S(=O)(=O)[C@H]3C[C@H]2OC(=O)c2cccs2)cc1 | - | - | - | 0 | -
COc1cc(/C=N/n2c(SC)nnc(C(C)(C)C)c2=O)ccc1O | 0 | 0 | 77 | 0 | 0
COC(=O)Nc1ccc2c(c1)N(C(=O)CCN1CCN3CCCC3C1)c1ccccc1S2 (stereo unspecified) | 70.7 | 0 | 0 | 0 | 0
CCOc1cc2c(cc1OCC)C(c1ccccc1)N(c1ccccc1)C(=O)C2 (stereo unspecified) | 81 | 0 | 0 | 0 | 0
O=C(NC1CC1)C1=C[C@@H](c2csc3ccccc23)C[C@@H](OCCCCO)O1 | - | - | - | 0 | -
COc1ccc(N=c2cc(-c3ccc(OC)cc3)oc3ccccc23)cc1 | 0 | 0 | 0 | 0 | 76
CC(C)CNC(=O)COc1cccc(C(=O)NCc2ccccc2)c1 | 52 | 0 | 0 | 0 | 0
Cc1[nH]c2ccccc2c1C(O)CN1CCC2(CC1)OCCO2 (stereo unspecified) | - | - | - | 0 | -
O=[N+]([O-])c1ccc(Oc2ccc(S(=O)(=O)Nc3ccccc3)cc2)cc1 | 66 | 0 | 0 | 0 | 0
CCCOc1ccc(/C=N/Nc2ccccc2[N+](=O)[O-])c(OCCC)c1 | 0 | 0 | 84 | 0 | 0
C#CCn1cc(/C=N/Nc2nc3ccccc3[nH]2)c2ccccc21 | 101 | 0 | 0 | 0 | 0
O=C1CCCC2=C1C(O)(C(F)(F)F)C(=O)N2Cc1ccccc1 (stereo unspecified) | 61 | 0 | 0 | - | 0
Cc1cc2ncn(CCC(=O)NC(C)(C)C)c2cc1C | 0 | 0 | 0 | 0 | 0
CNC(=O)COc1cccc(C(=O)NCc2ccccc2)c1 | 0 | 0 | - | 0 | 0
CCNc1nc(Oc2ccc(Cl)cc2Cl)cc(C(F)(F)F)n1 | 0 | 0 | 0 | 0 | 0
COc1ccc(N2CCN(c3ccc(N4C(=O)CC(C)C4=O)cc3[N+](=O)[O-])CC2)cc1 (stereo unspecified) | 0 | 0 | 77 | 0 | 0
O=C(CN1CCNCC1)NCCSc1ccc(Cl)cc1 | 88 | 0 | 0 | 0 | 0
COc1cccc(C(=O)OCCN2CCCCC2)c1 | 0 | 0 | 0 | 0 | 0
CCCCn1c(-c2csc(CCC)c2)n[nH]c1=S | 0 | 0 | 0 | - | 73
COCCOc1cc(NC(=O)c2sccc2Oc2ccc([N+](=O)[O-])cc2F)c(Cl)cc1Cl | 0 | 0 | 0 | 0 | 0
COc1c(Cl)ccc(Cl)c1C(=O)NC(=S)N1CCOCC1 | 0 | 0 | - | 0 | 0
C=CCNC(=O)NC(=O)CSc1nnc(C(F)(F)F)n1C | 0 | 0 | 0 | 0 | 0
CC1(C)Cc2c(sc(NC(=O)c3ccccc3Cl)c2C(=O)O)CO1 | 0 | 0 | - | 0 | 0
Cc1ccc2nc(C(F)(F)F)c(C#N)c(N)c2c1 | 68 | 0 | - | 0 | 0
COc1ccc(C2=NN(C(=O)c3ccc(Cl)c([N+](=O)[O-])c3)C(c3ccccc3)C2)cc1 (stereo unspecified) | 0 | 0 | 0 | 0 | 0
SMILES | Lmaj promast | Autophagy mod | Insulin prom inh | Insulin prom up | WT yeast gro inh
NS(=O)(=O)c1ccc(NC(=O)N2c3ccccc3Sc3ccccc32)cc1 | 0 | 0 | - | 0 | 0
CCc1nc(N2CCN(C(=O)c3ccccc3)CC2)c2c3c(sc2n1)CCCC3 | 0 | 0 | - | 0 | 0
COC(=O)c1ccc(Oc2nc(C)cc(Oc3ccccc3)n2)cc1 | 95.3 | 0 | 0 | - | 0
COCCNC(=O)C1c2ccccc2C(=O)N(CCOC)C1c1ccc(F)cc1 (stereo unspecified) | 0 | 0 | 0 | 0 | 0
COc1ccc(Cl)cc1C(=O)Nc1ccc(NC(=O)c2ccco2)cc1 | 0 | 0 | - | 0 | 0
Cc1c(C=O)c2ccccn2c1C(=O)c1cccs1 | 0 | 0 | - | 0 | 0
COc1cc(/C=N/NC(=O)COc2c(C)cc([N+](=O)[O-])cc2C)ccc1OC(=O)c1ccccc1Br | 72.8 | 0 | - | 0 | 0
C=CCc1ccc(OCCCOc2ccc(C(=O)O)cc2)c(OC)c1 | 0 | 0 | - | 0 | 0
CCOC(=O)CN1CC23C=CC(O2)C(C(=O)Nc2ccc(OC)cc2OC)C3C1=O (stereo unspecified) | 0 | - | - | - | 0
CC(=O)/C(=N\Nc1ccccc1Cl)Sc1cccc2cccnc12 | 0 | 0 | 0 | 0 | 0
CCOC(=O)N1CCN(CC(O)COc2ccc(C)cc2C(C)(C)C)CC1 (stereo unspecified) | 98 | 0 | 0 | 0 | 0
CN1c2ccsc2/C(=N/Nc2ccccc2)CS1(=O)=O | 0 | + | - | 0 | 0
COc1ccc2[nH]c(C)c(CCN(Cc3cccs3)C(=S)Nc3cccc(F)c3)c2c1 | 50 | 0 | - | 0 | 0
CC(=O)Oc1c(/C=C(\C#N)C(N)=O)[nH]c2ccccc12 | 96 | 0 | 0 | 0 | 0
